This note sets out measurements from PubChem BioAssay AID686978 (National Center for Advancing Translational Sciences (NCATS), 2013).

Values joined by “and” are separate entries in the source; they are usually repeats but may differ in a detail not shown here. Equal values may be shown once. Screen size: about 420,000 compounds; about 64,000 (15%) were called active. Not shown: some 27% with an inconclusive outcome. Calls come from the whole dose curve; as a rule, active = well fitted inhibition curve with a large enough effect; inconclusive = small, poorly fitted or top-dose-only effect; inactive = flat fitted curve, though single readings scatter. Only a sample is shown. Entries that show only a call come without a potency. Some compounds were tested as several samples or in several runs, with calls that do not always agree.
Potency is the fitted concentration of half-maximal effect.

A short description of this assay: qHTS for Inhibitors of human tyrosyl-DNA phosphodiesterase 1 (TDP1): qHTS in cells in absence of CPT. Note: nearly all actives have a fitted effect of over 55% in size. As to conditions: DT40 Tdp1-/- hTDP1 cells, no CPT, ATP luminescence, 48 h; activity change, negative = growth inhibition: at 46.2 µM (top of the series). A digest of the protocol:
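Seeded 400 DT40-hTDP1 cells/well (vehicle DMSO, no 20 nM CPT); pinned compounds; ≥48 hr at 37 °C; CellTiter-Glo luminescence as viability measure.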
Regarding `NS(=O)(=O)c1ccc2nc(NC(=O)COc3ccccc3)sc2c1`, the Potency entry was “inactive”.

Take `CC(=O)c1sc2nc(SCC(=O)N3CCCCC3)[nH]c(=O)c2c1C`: the Potency entry is “inactive”.

Regarding `O=C(Cn1nnc(-c2ccccc2)n1)NCc1ccccc1`, the Potency entry was “inactive”.

In the case of `O=C(NC1Cc2ccccc2C1)c1cc(COc2cccc(C(F)(F)F)c2)on1`, the Potency result was “inactive”.

As for `CC1CCc2c(sc3c2C2=NS(=O)(=O)CCN2C=N3)C1` (stereo not given), the Potency entry was “inactive”.

With `N=c1c2c(-c3ccccc3)c(-c3ccccc3)n(Cc3ccccc3)c2ncn1CCCO`, the Potency is 18.4 µM (active).

`CCN(CC(=O)NCC(=O)Nc1cccc(C)c1C)Cc1ccccc1`: the Potency entry is “inactive”.

For `COc1ccccc1C(=O)NC(=S)NC12CC3CC(CC(C3)C1)C2`, the Potency result was “inactive”.

For `O=C(C[C@H]1C(=O)N(c2ccc(F)c(F)c2)C[C@@H]1Cc1ccccc1)Nc1ccccc1`, the Potency result was “inactive and 15.8 µM (active)”.

Regarding `COc1ccc2c(c1)OC(O)(C(F)(F)C(F)F)CC2=O` (stereo not given), the Potency was 23.1 µM (active).

Turning to `COc1cccc(/C=C2\C=C(c3ccc(C)cc3)OC2=O)c1OC(C)=O`, the Potency result was “inactive”.

For the molecule `CC(=O)NC(CC(=O)Nc1cccc(S(=O)(=O)N2CCCC2)c1)c1ccccc1` (stereo not given), the Potency entry was “inactive”.

Regarding `COCCN(C(=S)Nc1ccccc1OC)C1CCN(C(C)C)CC1`, the Potency entry is “inactive”.

Turning to `Cc1c(CN2CCCC(C(=O)c3cccc(Cl)c3)C2)c(=O)n(-c2ccccc2)n1C` (stereo not given), the Potency entry is “inactive”.

For the molecule `NC(=O)N1CCCC1C(=O)Nc1ccc(Cl)c(Cl)c1` (stereo not given), the Potency result is “inactive”.

For the molecule `Cc1ccccc1-n1cc(CNC(=O)C2CCC(=O)N(C3CC3)C2)cn1` (stereo not given), the Potency result is “inactive”.

For `COC(=O)[C@]1(Cc2ccccc2)N[C@H](CN(C)S(=O)(=O)c2ccc(OC(F)(F)F)cc2)[C@@H]2C(=O)N(C)C(=O)[C@@H]21`, the Potency was 23.1 µM (active).

Take `O=C(COC(=O)c1n[nH]c2ccccc12)Nc1ccccc1Br`: the Potency entry is “inactive”.

In the case of `Cc1noc(NS(=O)(=O)c2ccc(NC(=O)c3oc4ccc(F)cc4c3C)cc2)c1C`, the Potency entry was “inactive”.

On to `CN(c1ccccc1)S(=O)(=O)c1cccc(NC(=O)Cc2ccc(Cl)cc2)c1`, for which the Potency is 23.1 µM (active).

For `CCc1ccc(NC2Nc3cc(C)nn3S2)cc1` (stereo not given), the Potency result is “inactive”.

Take `CNC(=S)N/N=C/c1cn(Cc2ccc(C)cc2)c2ccccc12`: the Potency is 18.4 µM (active).

For the molecule `C#CC(C)(CC)NC(=O)Cn1nnc(-c2ccc(OCc3c(F)cccc3Cl)cc2)n1` (stereo not given), the Potency is 18.4 µM (active).

Turning to `CCN1CCC2(CCN(Cc3cn[nH]c3-c3ccc(OC)c(F)c3)C2)C1` (stereo not given), the Potency result is “inactive”.

Take `CC(CC(=O)C1C(C)C=CCC1(C)C)NNC(N)=O` (stereo not given): the Potency entry was “inactive”.
